In ChEMBL document CHEMBL4513146, “CO-ADD screening of Karazin Kharkiv National University (Ukraine) compounds”:
Entries with a potency or affinity are not part of this list.

Tests used:
Klebsiella pneumoniae = details: Concentration 32 ug.mL-1;; ASSAY_TEST Inhibition of Bacterial Growth; detection method Absorption (OD600); MEDIA CAMHB; plate type 384well; NBS; CORNING #3640; time 18 hr
Candida albicans = details: Concentration 32 ug.mL-1; ASSAY_TEST Inhibition of Fungal Growth; detection method Absorption (OD530)
Cryptococcus neoformans = details: Concentration 32 ug.mL-1; ASSAY_TEST Inhibition of Fungal Growth; detection method Resazurin; Absorption (OD600-OD570); plate type 384well; NBS; CORNING #3640

| Compound | Inhibition (Klebsiella pneumoniae) [%] | Inhibition (Candida albicans) [%] | Inhibition (Cryptococcus neoformans) [%] |
| --- | --- | --- | --- |
| CCc1ccccc1NC(=O)Cn1nc2cc(C)nc(Nc3ccc(F)cc3)n2c1=O | 9.33 | 29.91 | -17.34 |
| COC(=O)c1ccc(NC(=O)CSc2nnc3c4cc(-c5ccc(OC)cc5)nn4ccn23)cc1 | 13.79 | 0.37 | -25.69 |
| CCCCOc1ccc(-c2cc3c4nnc(SCC(=O)Nc5ccc(OC)cc5)n4ccn3n2)cc1 | 6.75 | 3.4 | -13.28 |
| COc1ccc(NC(=O)Cn2c(=O)c3nnc(C(C)C)n3c3ccccc32)cc1Cl | 7.18 | 3.46 | -13.11 |
| CC(C)Sc1ccc2nn(CC(=O)Nc3ccccc3F)c(=O)n2n1 | 9.69 | 2.46 | -3.85 |
| Cc1cccc(NC(=O)Cn2nc3c4cc(-c5ccc(Cl)cc5)nn4ccn3c2=O)c1 | 1.22 | 16.29 | -21.44 |
| COc1cccc(NC(=O)Cn2nc3c(Oc4ccccc4)nccn3c2=O)c1 | -9.5 | 1.78 | -2.51 |
| Cc1cccc(Oc2nccn3c(=O)n(CC(=O)N4CCN(c5ccc(F)cc5)CC4)nc23)c1C | 7.83 | -1.43 | -7.63 |
| COc1cccc(Oc2nccn3c(=O)n(CC(=O)Nc4ccc(C(C)C)cc4)nc23)c1 | -4.77 | 3.55 | -2.79 |
| COc1cccc(NC(=O)Cn2nc3c(N4CCCC4)nccn3c2=O)c1 | 8.57 | 2.47 | -12.87 |
| COc1ccccc1-n1ccn2c(SCC(=O)Nc3ccc(F)cc3F)nnc2c1=O | 8.27 | 0.36 | -9.49 |
| CCOc1ccc(-n2ccn3c(SCC(=O)NCc4ccccc4Cl)nnc3c2=O)cc1 | 10.62 | 2.57 | -15.06 |
| COc1ccc(N(Cc2ccccc2F)S(=O)(=O)c2ccc3nnc(C)n3c2)cc1 | 4.15 | -0.01 | -2.71 |
| O=C(Cn1nc2c(N3CCOCC3)nccn2c1=O)NCc1ccc(C(F)(F)F)cc1 | 3.05 | 1.76 | -5.37 |
| O=C(Cn1nc2c(N3CCOCC3)nccn2c1=O)NCc1cc(F)cc(F)c1 | 6.28 | 4.54 | -8.22 |
| COc1ccc(NC(=O)Cn2nc3c(N4CCCC(C)C4)nccn3c2=O)cc1OC (centres undefined) | -1.27 | -0.12 | -7.35 |
| N#Cc1cccc(NC(=O)Cn2nc3c(Oc4ccccc4)nccn3c2=O)c1 | 7.41 | 1.17 | -6.48 |
| Cc1ccc(NC(=O)Cn2nc3ccc(SC4CCCCC4)nn3c2=O)cc1 | -2.92 | 2.85 | -17.59 |
| COc1ccc(CNC(=O)Cn2nc3c(N4CC(C)CC(C)C4)nccn3c2=O)cc1 (centres undefined) | -3.24 | 4.41 | -8.27 |
| COc1cc(NC(=O)C(C)Sc2nnc3c(=O)n(-c4cccc(OC)c4)ccn23)cc(OC)c1 (centres undefined) | 2.2 | -0.84 | -10.32 |
| CC(C)NC(=O)CCn1c(=O)c2ccccc2n2c(=O)n(CC#N)nc12 | 10.9 | 0.91 | -13.64 |
| CC(C)Cn1c(=O)c2sccc2n2c(=O)n(CC(=O)NC(C)(C)C)nc12 | 2.39 | -0.9 | -15.87 |
| COc1ccccc1N1CCN(C(=O)Cn2nc3ccc(-c4ccc(C)c(C)c4)nn3c2=O)CC1 | 9.25 | -0.19 | -3.44 |
| N#CCSc1nnc2c(=O)n(-c3ccccc3)ccn12 | 18.13 | 2.9 | -7.27 |
| CCOc1ccc(C(=O)Cn2nc3n(CCC(C)C)c(=O)c4sccc4n3c2=O)cc1 | 4.69 | 2.69 | -12.75 |
| Cc1ccc(CNC(=O)CSc2nnc3c4cc(-c5ccc(C)cc5)nn4ccn23)cc1 | 11.71 | -0.39 | -36.09 |
| Cc1cccc(NC(=O)Cn2nc3c(Sc4ccccc4)nccn3c2=O)c1 | -4.33 | 0.01 | -4.87 |
| Cc1ccc(-c2ccc3nn(CC(=O)NC4CCCCC4)c(=O)n3n2)cc1C | 13.52 | 3.29 | -9.98 |
